Experimental data: PubChem BioAssay (NCATS)
Records with an inconclusive call do not appear. Activity calls are given as the source filed them. The call rests on the fitted dose curve. Square brackets hold non-standard residues; d marks the D form. Peptide text beside a SMILES is read from it. * marks the point of attachment. Benzoyl(4-tBu) = CC(C)(C)c1ccc(C(=O)*)cc1; Lys(Et2) = CCN(CC)CCCC[C@H](N)C(=O)O

assay: Primary qHTS to identify inhibitors of SARS-CoV-2 cell entry (AID 1645846); conditions: SARS-CoV-2 pseudovirus cell entry assay, luminescence; activity change, negative = inhibition: at 57.1 µM (top of the series) unless noted; further: nearly all actives have a fitted effect of over 45% in size
In short: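 Inhibition of spike-mediated entry was scored in human ACE2-transfected Expi293F cells. Particles were MLV-pseudotyped with Wuhan-Hu-1 S carrying a 19-aa C-terminal deletion; signal was luciferase after two days, scaled between spike PP and fusion-protein-free PP.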
Potency means the concentration at half of the fitted maximal effect.

Going from `CC(C)=CCC[C@](C)(O[C@@H]1O[C@H](CO[C@@H]2O[C@H](CO)[C@@H](O)[C@H](O)[C@H]2O)[C@@H](O)[C@H](O)[C@H]1O)[C@H]1CC[C@]2(C)[C@@H]1[C@H](O)C[C@@H]1[C@@]3(C)CC[C@H](O[C@@H]4O[C@H](CO)[C@@H](O)[C@H](O)[C@H]4O[C@@H]4O[C@H](CO)[C@@H](O)[C@H](O)[C@H]4O)C(C)(C)[C@@H]3CC[C@]12C` to `CN(CCO)C1CCN(c2ccc(Nc3ncc4c5ccnc(F)c5n(C5CCCC5)c4n3)nc2)CC1`, the activity change, negative = inhibition falls from -3.97% [at 27.1 µM] to -15.6% [at 27.1 µM].

`Cc1ccc(NC(=O)c2ccc(CN3CC[C@H](N(C)C)C3)c(C(F)(F)F)c2)cc1Nc1nccc(-c2cncnc2)n1` showed an activity change, negative = inhibition of -12% [at 27.1 µM].

Going from `COc1c(Nc2ncc(Cl)c(N[C@H]3[C@H](C(N)=O)[C@@H]4C=C[C@@H]3C4)n2)ccc2c1CCC(N1CCOCC1)CC2` (stereo not given in full) to `NC(=O)c1cc(F)cc2c1C(=O)N(C1CCN(C3CCC(F)(F)CC3)CC1)C2`, the activity change, negative = inhibition rises from -55.4% to -24%.

First: COc1cc2c(cc1OCCCN1CCCC1)N=C(N)C21CCC1
Second: CCC(=O)N1CCOc2c(cc(-c3cc(OC)cc(OC)c3)cc2C(=O)N[C@H]2CCCN(C)C2)C1
The activity change, negative = inhibition of the first is higher: -8.97% for the first, -26.1% for the second.

Compared with `CCOc1ccc(-n2c([C@@H](C)N(Cc3cccnc3)C(=O)Cc3ccc(F)c(C(F)(F)F)c3)nc3ncccc3c2=O)cc1`, `Cc1cc(Oc2ccc3nc(COc4ccc(CC5SC(=O)NC5=O)cc4)n(C)c3c2)cc(C)c1N` (stereo not given) is higher in activity change, negative = inhibition: -17.6% for the first, 2.59% for the second.

Compared with `Cc1ccc(NS(=O)(=O)c2ccc3c(c2)C2C=CCC2C(c2ccc(C(=O)O)cc2)N3)cc1C` (stereo not given), `COc1ccnc2[nH]cc(C(=O)C(=O)N3CCN(C(=O)c4ccccc4)C[C@H]3C)c12` is higher in activity change, negative = inhibition: -18.7% for the first, -5.46% for the second.

Going from `CC(C)(C)C(=O)N1N=CC[C@H]1c1ccccc1` to `COC(=O)N1CC2(CC2)C[C@H](C(=O)NO)[C@H]1C(=O)N1CCN(c2ccccc2)CC1`, the activity change, negative = inhibition falls from -3.46% to -12.3%.

Going from `CN[C@@H](C)C(=O)N[C@H](C(=O)N1CCC[C@H]1c1nc(C(=O)c2ccc(F)cc2)cs1)C1CCCCC1` to `CCO[C@@H]1OC(=O)C[C@@H]1NC(=O)[C@@H]1CCCN1C(=O)[C@@H](NC(=O)c1ccc(N)c(Cl)c1)C(C)(C)C`, the activity change, negative = inhibition falls from -6.26% to -14.2%.

Compared with `c1ccc(CNCc2ccc(CN3CCCNCCNCCCNCC3)cc2)nc1`, `Cc1nn(C)c(COc2ccc(N3CCN(S(=O)(=O)N(C)C)CC3)cc2)c1-c1cccc2c(CCCOc3cccc4ccccc34)c(C(=O)O)n(CCN3CCOCC3)c12` is lower in activity change, negative = inhibition: -7.13% for the first, -18.4% for the second.

Compared with `O=C1Cc2cc(C(=O)NC3C[C@H]4CC[C@@H](C3)N4S(=O)(=O)CC3CCN(CCCC(F)(F)F)CC3)c(Cl)cc2N1` (stereo not given in full), `C[C@]12CCC3[C@@H](CC[C@H]4NC(=O)C=C[C@]34C)[C@@H]1CC[C@@H]2C(=O)Nc1cc(C(F)(F)F)ccc1C(F)(F)F` (stereo not given in full) is higher in activity change, negative = inhibition: -20.5% for the first, -7.71% for the second.

Going from `Nc1nc(F)nc2c1ncn2[C@@H]1O[C@H](COP(=O)(O)O)[C@@H](O)[C@@H]1O` to `Cc1nc(NC(=O)N2CCCC2C(N)=O)sc1-c1ccnc(C(C)(C)C(F)(F)F)c1` (stereo not given), the activity change, negative = inhibition falls from 0.103% to -29.8%.

First: C[C@]12CCCN1CC1=NNC(=O)c3cc(F)cc4[nH]c2c1c34
Second: C=Cc1cc(O)cc2nc(-c3ccc(O)c(F)c3)oc12
The activity change, negative = inhibition of the first is lower: -15.3% for the first, -0.0201% for the second.

Compared with `C=C1[C@H](OC(=O)/C=C(\C)CC)C[C@@H](C(C)C)[C@@H]2[C@H]([C@@H](C)OC(C)=O)C(=O)C[C@@H]12`, `COc1cc2ncnc(Oc3cccc(NC(=O)Nc4cc(C(C)(C)C(F)(F)F)on4)c3)c2cc1OC` is lower in activity change, negative = inhibition: -14.8% for the first, -20.7% for the second.

For `O=C(NOCC(O)CO)c1ccc(F)c(F)c1Nc1ccc(I)cc1F` (stereo not given), the activity change, negative = inhibition was -21.5%.

In the case of `CCC(=O)O[C@]1(C(=O)CO)CC[C@H]2[C@@H]3CCC4=CC(=O)CC[C@]4(C)[C@H]3CC[C@@]21C`, the “outcome” value is reported as “inactive”.
With `O=C1OC2(CCC(C(=O)Nc3ccn(-c4ccccc4F)n3)CC2)c2cnccc21` (stereo not given) the “outcome” value was “inactive”.
With `COc1ccc([C@@H]2CC(=O)c3c(O)cc(O[C@@H]4O[C@H](CO[C@@H]5O[C@@H](C)[C@H](O)[C@@H](O)[C@H]5O)[C@@H](O)[C@H](O)[C@H]4O)cc3O2)cc1O` the “outcome” value was “inactive”.
With `CCN(CC)CCCC[C@H](NC(=O)[C@H](CC(C)C)NC(=O)[C@H](C)NC(=O)[C@H](Cc1ccccc1)NC(=O)c1ccc(C(C)(C)C)cc1)C(=O)N[C@@H](CO)C(=O)OC` ({Benzoyl(4-tBu)}-FAL[Lys(Et2)]S-OMe) the “outcome” value was “inactive”.

For `C[C@H](NC(=O)/C(C#N)=C/c1cccc(Br)n1)c1ccccc1`, the Potency was 35.5 µM (active).
In the case of `Oc1ccc(Nc2nc(-c3ccc(Cl)cc3)cs2)cc1`, the Potency is reported as 28.2 µM (active).

In the case of `COc1cc2c(cc1OC)CN(CCc1ccc(-n3nnc(-c4cc(OC)c(OC)cc4NC(=O)c4cc(=O)c5ccccc5o4)n3)cc1)CC2`, the activity change, negative = inhibition is reported as 3.34% [at 0.702 µM].

Compound `O=C(/C=C/c1ccc(/C=C/C(=O)Nc2ccc(C3=NCCN3)cc2)cc1)Nc1ccc(C2=NCCN2)cc1` has an activity change, negative = inhibition of -24.3% [at 5.25 µM].

Work on `COCCNc1cc(NC(=O)N2CCCc3cc(CN4CCN(C)CC4=O)c(C=O)nc32)ncc1C#N` yielded an activity change, negative = inhibition of -9.55% [at 11.3 µM].
